This note sets out measurements from PubChem BioAssay.

Values without a mark were called inactive. This is one part of the list. Activity calls are given as the source filed them.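 The calls were made as follows, unless noted: active = mean inhibition above 46.68%, the untreated control wells mean plus 3 SD; inactive = the rest.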

In test [1] the target is Nuclear receptor coactivator 3 (Homo sapiens) (UniProt Q9Y6Q9). As to the kind of experiment: NCOA3 GAL4-fusion reporter inhibition – cell-based, luminescence, quadruplicate, confirmation (AID 588792;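 active = mean inhibition over 43.08%, the solvent-only control mean plus 3 SD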;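 also: 0% = DMSO treated cells and 100% = gossypol at 36 µM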). The note with it: HEK293 GAL4-SRC3 luciferase reporter, at 3.6 µM, stronger effect = higher value. (A reporter such as luciferase makes a cellular process visible.)
The test system of test [2] is transactivating tegument protein VP16 (Human herpesvirus 1), Gal4-VP16 luciferase reporter. The test is described as follows: repression of VP16-driven luciferase reporter – cell-based, luminescence, high throughput, counter-screen for SRC3 inhibitor project (AID 588794; in the data active = inhibition above about 30%). The note with it: mammalian cells, at 3.6 µM, stronger effect = higher value.
For test [3], the target named is Nuclear receptor coactivator 1 (Homo sapiens) (UniProt Q15788). The test is described as follows: NCOA1 GAL4-fusion reporter inhibition – cell-based, luminescence, quadruplicate, confirmation (AID 588820).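 Also: 0% = DMSO wells and 100% = gossypol 36 µM treated wells.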 The settings on record: HEK293 GAL4-SRC1 luciferase reporter, at 3.6 µM, stronger effect = higher value.
Test [4] in a line: repression of VP16-driven luciferase reporter – cell-based, luminescence, high throughput, counter-screen for SRC1 inhibitor project (AID 588824; in the data active = inhibition above about 25%). The settings on record: cell-based VP16 transactivation luciferase luminescence; at 3.6 µM; stronger effect = higher value.
The test system of test [5] is transactivating tegument protein VP16 (Human herpesvirus 1). As to the kind of experiment: compounds suppressing VP16-driven luciferase signal – cell-based, luminescence, single concentration, counter-screen for SRC2 inhibitor project (AID 652007; in the data active = inhibition above about 36%). The settings on record: cell-based VP16 transactivation luciferase reporter, at 8.9 µM, stronger effect = higher value. A general note: Counterscreens check selectivity or assay interference.

Test [6] has as its target Nuclear receptor coactivator 2 (Homo sapiens) (UniProt Q15596). The test is described as follows: inhibition of GAL4-SRC2 driven luciferase expression – cell-based, luminescence, HEK293, triplicate, confirmation (AID 652008;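 active = mean inhibition above 46.5%, the solvent-only control mean plus 3 SD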;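 also: 0% = DMSO-treated cells and 100% = Gossypol at 36 µM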). The settings on record: HEK293 GAL4-SRC2 luciferase reporter, at 8.9 µM, stronger effect = higher value.
The nature of test [7]: StAR promoter reporter inhibitors, counter-screen for LRH-1 inverse agonist project, cell-based, luminescence, high throughput (AID 651611; in the data active = inhibition above about 28%). The settings on record: StAR promoter luciferase reporter counterscreen, at 3.6 µM, stronger effect = higher value.
In test [8] the target is Nuclear receptor subfamily 5 group A member 2 (Homo sapiens) (UniProt O00482). The test is described as follows: NR5A2 activity suppression in reporter cells – cell-based, luminescence, confirmation (AID 651613; in the data active = inhibition above about 42%;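 also: HEK293T cells co-transfected with LRH-1 and StAR promoter luciferase reporter; 0% = vehicle wells and 100% = parental cells lacking receptor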). The settings on record: cell-based LRH-1 luciferase reporter, inverse agonism; at 3.6 µM; stronger effect = higher value.
For test [9], the target named is Steroidogenic factor 1 (Homo sapiens) (UniProt Q13285). The test is described as follows: inverse agonism at SF1 nuclear receptor – cell-based, luminescence, high throughput, counter-screen for LRH-1 inverse agonist project (AID 651614; in the data active = inhibition above about 44%;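 also: cells cotransfected with StAR promoter reporter and SF1 expression vector; 0% = vehicle on cells with receptor and 100% = vehicle on cells lacking receptor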). The settings on record: cell-based SF1 luciferase reporter, at 3.6 µM, stronger effect = higher value.
The nature of test [10]: compounds suppressing VP16-driven luciferase signal – cell-based, luminescence, high throughput, counter-screen for LRH-1 inverse agonist project (AID 651615; in the data active = inhibition above about 33%). The note with it: Gal4-VP16 luciferase reporter cells, at 3.6 µM, stronger effect = higher value.
Test [11] in a line: VP16-driven transactivation reporter suppression – cell-based, luminescence, HEK293, counter-screen for COUP-TFII antagonist project (AID 687007; in the data active = inhibition above about 13%). The settings on record: HEK293 Gal4-VP16 luciferase reporter, at 8.5 µM, stronger effect = higher value.
In test [12] the target is COUP transcription factor 2 (Homo sapiens) (UniProt P24468). The test is described as follows: retest of COUP-TFII reporter suppressors – cell-based, luciferase reporter, HEK293, triplicate, confirmation (AID 687008;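 active = mean inhibition over three repeats above a set limit taken from the earlier primary screen, cut at about 38% in these data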;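 also: 100% = cells given the luciferase reporter alone without the COUP-TF2 vector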). The note with it: HEK293 NGFI-A luciferase reporter, luminescence; at 8.5 µM; stronger effect = higher value.
Sequence of COUP transcription factor 2 (Homo sapiens) (P24468 whole entry, looked up): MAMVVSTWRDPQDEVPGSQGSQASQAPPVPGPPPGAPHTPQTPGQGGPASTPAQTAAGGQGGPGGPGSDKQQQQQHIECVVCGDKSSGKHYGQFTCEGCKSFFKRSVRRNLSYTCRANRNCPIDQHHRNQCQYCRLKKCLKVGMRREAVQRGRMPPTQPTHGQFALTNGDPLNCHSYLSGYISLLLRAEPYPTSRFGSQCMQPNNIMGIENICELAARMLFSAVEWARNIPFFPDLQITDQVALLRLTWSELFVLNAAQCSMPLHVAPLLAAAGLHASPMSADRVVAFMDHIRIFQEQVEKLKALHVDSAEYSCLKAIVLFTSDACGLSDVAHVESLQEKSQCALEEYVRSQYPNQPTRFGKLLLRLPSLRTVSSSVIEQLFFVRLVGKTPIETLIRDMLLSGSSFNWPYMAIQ

Sequence of Nuclear receptor coactivator 1 (Homo sapiens) (Q15788 whole entry, looked up, the tested form may be a part): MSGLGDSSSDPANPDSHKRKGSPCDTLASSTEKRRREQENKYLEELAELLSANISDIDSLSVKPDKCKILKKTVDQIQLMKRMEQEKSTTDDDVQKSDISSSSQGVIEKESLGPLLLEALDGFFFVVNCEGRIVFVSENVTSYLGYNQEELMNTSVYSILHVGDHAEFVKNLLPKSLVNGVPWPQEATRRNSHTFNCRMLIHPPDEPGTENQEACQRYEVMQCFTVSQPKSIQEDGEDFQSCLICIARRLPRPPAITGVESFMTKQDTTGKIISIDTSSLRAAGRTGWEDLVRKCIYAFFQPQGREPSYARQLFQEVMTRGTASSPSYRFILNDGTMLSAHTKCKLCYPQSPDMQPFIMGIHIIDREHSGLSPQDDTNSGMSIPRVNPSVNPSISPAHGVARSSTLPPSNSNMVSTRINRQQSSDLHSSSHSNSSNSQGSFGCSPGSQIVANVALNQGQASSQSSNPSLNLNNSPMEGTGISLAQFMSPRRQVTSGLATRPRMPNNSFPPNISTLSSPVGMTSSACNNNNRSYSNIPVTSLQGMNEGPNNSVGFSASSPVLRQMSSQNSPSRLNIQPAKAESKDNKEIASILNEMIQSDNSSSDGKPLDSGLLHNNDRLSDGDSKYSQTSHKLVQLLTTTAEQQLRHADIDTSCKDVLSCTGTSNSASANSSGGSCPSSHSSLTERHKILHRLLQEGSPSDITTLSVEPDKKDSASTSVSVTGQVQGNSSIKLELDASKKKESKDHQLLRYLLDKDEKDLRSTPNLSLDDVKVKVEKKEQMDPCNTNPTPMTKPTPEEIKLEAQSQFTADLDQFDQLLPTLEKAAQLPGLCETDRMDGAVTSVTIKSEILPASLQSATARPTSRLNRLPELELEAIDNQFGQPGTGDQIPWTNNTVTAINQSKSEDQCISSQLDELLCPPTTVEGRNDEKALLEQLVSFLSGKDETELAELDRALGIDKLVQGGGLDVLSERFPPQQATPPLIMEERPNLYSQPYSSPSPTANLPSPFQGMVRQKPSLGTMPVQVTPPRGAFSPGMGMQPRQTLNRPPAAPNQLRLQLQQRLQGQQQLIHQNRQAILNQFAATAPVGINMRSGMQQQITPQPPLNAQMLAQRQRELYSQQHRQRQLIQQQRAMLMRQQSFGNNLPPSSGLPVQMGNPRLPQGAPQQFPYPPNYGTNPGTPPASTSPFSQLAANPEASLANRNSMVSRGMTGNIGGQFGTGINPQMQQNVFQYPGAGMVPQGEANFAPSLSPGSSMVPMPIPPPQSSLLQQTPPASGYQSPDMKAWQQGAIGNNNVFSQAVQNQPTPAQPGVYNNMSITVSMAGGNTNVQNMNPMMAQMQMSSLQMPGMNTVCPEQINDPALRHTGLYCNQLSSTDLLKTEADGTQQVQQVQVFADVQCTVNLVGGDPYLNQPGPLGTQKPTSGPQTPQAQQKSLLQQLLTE
Sequence of Nuclear receptor subfamily 5 group A member 2 (Homo sapiens) (O00482 whole entry, looked up): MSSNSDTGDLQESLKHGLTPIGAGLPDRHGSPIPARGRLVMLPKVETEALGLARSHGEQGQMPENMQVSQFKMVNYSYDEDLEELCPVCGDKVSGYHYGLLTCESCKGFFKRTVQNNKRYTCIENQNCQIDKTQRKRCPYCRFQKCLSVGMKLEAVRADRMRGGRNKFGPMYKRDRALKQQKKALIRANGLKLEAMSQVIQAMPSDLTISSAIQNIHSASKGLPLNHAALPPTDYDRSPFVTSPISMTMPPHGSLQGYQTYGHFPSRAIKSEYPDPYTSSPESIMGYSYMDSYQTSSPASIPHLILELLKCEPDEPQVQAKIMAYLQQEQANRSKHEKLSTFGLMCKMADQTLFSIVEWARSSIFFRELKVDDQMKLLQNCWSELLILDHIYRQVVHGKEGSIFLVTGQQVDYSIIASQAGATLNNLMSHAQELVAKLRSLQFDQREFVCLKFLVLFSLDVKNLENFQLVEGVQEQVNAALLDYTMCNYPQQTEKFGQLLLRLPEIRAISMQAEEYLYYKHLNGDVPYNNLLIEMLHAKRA
Sequence of Nuclear receptor coactivator 2 (Homo sapiens) (Q15596 whole entry, looked up, the tested form may be a part): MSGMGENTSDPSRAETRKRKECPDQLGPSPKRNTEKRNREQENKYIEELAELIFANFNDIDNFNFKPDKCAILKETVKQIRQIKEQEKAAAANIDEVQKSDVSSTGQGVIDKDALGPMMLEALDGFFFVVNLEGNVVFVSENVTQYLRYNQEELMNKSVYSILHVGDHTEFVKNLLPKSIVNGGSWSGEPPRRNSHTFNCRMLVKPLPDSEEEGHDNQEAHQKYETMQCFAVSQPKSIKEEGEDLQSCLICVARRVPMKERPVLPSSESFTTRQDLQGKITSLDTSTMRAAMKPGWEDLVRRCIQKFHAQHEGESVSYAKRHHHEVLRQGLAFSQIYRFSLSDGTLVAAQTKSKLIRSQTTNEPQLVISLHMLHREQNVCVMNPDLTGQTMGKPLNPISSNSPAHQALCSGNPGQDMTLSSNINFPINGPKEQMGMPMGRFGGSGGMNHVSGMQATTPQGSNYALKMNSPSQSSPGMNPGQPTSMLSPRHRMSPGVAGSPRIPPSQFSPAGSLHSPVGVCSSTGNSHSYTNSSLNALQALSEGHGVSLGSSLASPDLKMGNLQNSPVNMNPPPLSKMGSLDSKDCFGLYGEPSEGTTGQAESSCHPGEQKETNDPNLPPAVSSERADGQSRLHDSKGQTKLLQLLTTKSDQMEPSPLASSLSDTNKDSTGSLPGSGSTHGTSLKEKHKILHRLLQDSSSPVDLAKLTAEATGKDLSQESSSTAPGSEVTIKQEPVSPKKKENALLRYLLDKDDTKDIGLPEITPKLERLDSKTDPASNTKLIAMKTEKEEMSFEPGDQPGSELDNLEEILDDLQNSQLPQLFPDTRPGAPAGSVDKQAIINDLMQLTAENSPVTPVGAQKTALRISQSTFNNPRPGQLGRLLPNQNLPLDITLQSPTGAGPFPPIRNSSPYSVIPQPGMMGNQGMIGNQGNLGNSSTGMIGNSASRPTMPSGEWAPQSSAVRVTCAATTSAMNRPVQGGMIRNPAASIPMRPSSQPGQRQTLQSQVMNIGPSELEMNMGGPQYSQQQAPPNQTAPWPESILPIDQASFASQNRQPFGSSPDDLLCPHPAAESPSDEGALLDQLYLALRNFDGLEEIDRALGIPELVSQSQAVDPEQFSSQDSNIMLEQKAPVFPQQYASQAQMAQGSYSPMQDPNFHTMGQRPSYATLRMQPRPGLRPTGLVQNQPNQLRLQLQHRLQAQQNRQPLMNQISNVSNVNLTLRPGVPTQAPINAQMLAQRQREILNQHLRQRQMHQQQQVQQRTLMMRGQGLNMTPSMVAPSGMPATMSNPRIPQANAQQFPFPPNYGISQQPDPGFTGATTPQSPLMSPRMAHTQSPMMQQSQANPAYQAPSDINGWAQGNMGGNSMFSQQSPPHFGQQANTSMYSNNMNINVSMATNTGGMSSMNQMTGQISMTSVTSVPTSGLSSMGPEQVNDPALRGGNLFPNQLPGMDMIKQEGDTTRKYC
Sequence of Steroidogenic factor 1 (Homo sapiens) (Q13285 whole entry, looked up, the tested form may be a part): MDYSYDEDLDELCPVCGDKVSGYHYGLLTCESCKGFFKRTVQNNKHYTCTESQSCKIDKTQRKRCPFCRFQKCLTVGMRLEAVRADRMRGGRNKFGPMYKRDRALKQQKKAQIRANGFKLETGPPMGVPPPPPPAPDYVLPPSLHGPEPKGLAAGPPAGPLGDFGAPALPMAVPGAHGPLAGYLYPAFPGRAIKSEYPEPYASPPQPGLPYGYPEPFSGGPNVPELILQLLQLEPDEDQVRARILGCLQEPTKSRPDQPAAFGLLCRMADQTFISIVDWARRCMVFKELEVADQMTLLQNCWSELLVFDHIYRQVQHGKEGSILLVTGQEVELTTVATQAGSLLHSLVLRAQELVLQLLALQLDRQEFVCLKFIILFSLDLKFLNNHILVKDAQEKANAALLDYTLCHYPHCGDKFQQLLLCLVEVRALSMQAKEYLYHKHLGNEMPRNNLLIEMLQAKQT

Consider `Cc1cc(N2CCOCC2)c2c(N)c(Br)cc(C)c2n1`, for which the inhibition (as a rule, the change of the read-out against control, counted positive when it falls) in test [1] is 71.8% (active); in test [2], 59% (active); in test [3] it was 76.3% (active); in test [4] it was 60.3% (active); in test [5] it was -7.31%; in test [6] it was 54.8% (active).

On to `CS(=O)(=O)N(CCC#N)Cc1ccc(/C=C2\C(=O)Nc3ccccc32)o1`, for which the inhibition was 55.2% (active) in test [1]; 37.4% (active) in test [2]; 52.9% (active) in test [3]; 29.3% (active) in [4]; 4.75% in [5]; 11.8% in [6].

Regarding `O=C1N(c2ccccc2)C[C@@H]2C[C@@H](c3cc4ccccc4o3)N3CCC[C@@]123`, the inhibition in [1] is 95.3% (active); in [2], 96.3% (active); in [3], 74.5% (active); in test [4], 94.7% (active); in test [7], 90.4% (active); in test [8], 109% (active). For the same compound, the inhibition was 98% (active) in test [9], 98.4% (active) in test [10], 47.8% (active) in test [5] and 43.3% in test [6].

Take `Cc1nnc(-c2ccccc2)c(=O)n1/N=C/c1c(O)ccc2ccccc12`: the inhibition was 40.6% in [1]; 55% (active) in [2]; 57% (active) in test [3]; 62.6% (active) in [4]; -12.9% in test [5]; 23.1% in test [6].

As to `CC1(Cc2ccc(Cl)cc2)C(=O)Nc2ccc(-c3cccnc3)cc21` (stereo unspecified), the inhibition in test [1] is 73.7% (active); in [2], 49.3% (active); in [3], 59.2% (active); in test [4], 52.8% (active); in test [5] it was 6.39%; in test [6] it was 53.2% (active).

Regarding `Nc1nc(=S)c2ncn([C@@H]3O[C@H](CO)[C@@H](O)[C@H]3O)c2[nH]1`, the inhibition in [1] was 67.6% (active); in test [2], 23.3%; in [3], 11.8%; in test [4], 29.9% (active); in test [8], 77.2% (active); in test [9], 48.2% (active).

Take `CCc1c(C)nc2ccc(Br)cc2c1SCCC#N`: the inhibition in test [1] is 58.4% (active); in test [2] it was 44.3% (active); in [3], 66.9% (active); in [4] it was 33.5% (active); in test [5], 9.39%; in test [6], 34.7%.

Turning to `CC1(Cc2ccc(F)cc2)C(=O)Nc2ccc(-c3cccnc3)cc21` (stereo unspecified), the inhibition was 50.6% (active) in test [1]; 35.4% (active) in [2]; 48.7% (active) in [3]; 35.3% (active) in test [4]; 10.2% in test [5]; 36.8% in [6].

`CC1=C(C(=O)OCc2ccc3c(c2)OCO3)C(c2ccc(O)c([N+](=O)[O-])c2)NC(=O)N1` (stereo unspecified): the inhibition in [1] was 60% (active); in test [2] it was 37.2% (active); in [3] it was 58.6% (active); in test [4] it was 35.7% (active); in test [5], 20.7%; in test [6], 33.6%.

Turning to `O=C(NCCc1ccccc1)c1ccc2c(c1)OCCCO2`, the inhibition in test [1] is 68.3% (active); in test [2], 67.7% (active); in test [3], 31.9%; in [4] it was 53.5% (active); in test [7], 75.5% (active); in [8], 62.5% (active). Also, the inhibition in [9] is 78.5% (active); in test [10] it was 66.5% (active); in test [5], 78.8% (active); in [6], 87.7% (active).

`CCc1nc(N)nc(N)c1-c1ccc(Cl)c([N+](=O)[O-])c1`: the inhibition in [1] was 56.7% (active); in test [2], 24.9%; in test [3], 58.2% (active); in [4], 25%; in [5], 28.1%; in test [6] it was 24.5%.

For `COc1cc([C@@H]2c3cc4c(cc3[C@@H](O[C@@H]3O[C@@H]5CO[C@@H](C)O[C@H]5[C@H](O)[C@H]3O)[C@H]3COC(=O)[C@H]23)OCO4)cc(OC)c1O`, the inhibition in [1] was 64.4% (active); in [2] it was 8.66%; in test [3], 62.5% (active); in test [4], 6.22%; in test [8], 69.3% (active); in [9], 44.6% (active).

In the case of `CCCCN1C=CC(=C2C(=O)c3ccccc3C2=O)C=C1`, the inhibition was 41.5% in test [1]; 23.1% in test [2]; -41.3% in [3]; 14.1% in test [4]; 51% (active) in test [5]; 73.1% (active) in test [6].

Turning to `COc1ccc(-c2cc(=O)oc3cc(OC(=O)C4CCCCC4)c(Cl)cc23)cc1`, the inhibition in test [1] is 59.4% (active); in test [2] it was 38.7% (active); in test [3], 56% (active); in test [4], 41.2% (active); in test [5], -4.78%; in [6], 37.4%.

With `Cn1nc(C(F)(F)F)c(C#N)c1N1CCN(c2ccc(F)cc2)CC1`, the inhibition in test [1] was 36.7%; in [2], 31.8% (active); in test [3], 36.7%; in [4] it was 25.1%; in test [5], -6.8%; in test [6], 48.8% (active).

For `CNc1ccc2ncc(-c3cccc(C(=O)N(C)C)c3)n2n1`, the inhibition in test [1] was 72.2% (active); in [2], 62.2% (active); in [3] it was 72.4% (active); in test [4], 60.8% (active); in test [5], -12.3%; in [6], 42.7%.

As to `CC1(C)CC(N2CCN(C(c3ccccc3)c3ccccc3)CC2)=CC(=[N+]2CCCCC2)C1`, the inhibition in [1] was 91% (active); in test [2], 87.8% (active); in [3] it was 69.5% (active); in test [4], 87.8% (active); in test [7] it was 80.6% (active); in [8] it was 110% (active). Also, the inhibition in test [9] is 94.8% (active); in test [10], 94.7% (active); in [11], 24.1% (active); in [12], 86.3% (active).

On to `Nc1ccc(-c2nc3c(Cl)cc(N)cc3[nH]2)cc1`, for which the inhibition in [1] was 18.7%; in test [2], -18.4%; in [3], -18.9%; in test [4] it was -17.4%; in test [5], 28.1%; in test [6], 71.7% (active).

Consider `Cn1cc(C(=O)N/N=C/c2c(O)ccc3ccccc23)ccc1=O`, for which the inhibition is 52.8% (active) in test [1]; 42.4% (active) in [2]; 49.5% (active) in test [3]; 44% (active) in test [4]; -10.3% in test [5]; 26.8% in test [6].
